Screening data as filed in PubChem BioAssay.
CHT allo act: allosterically activates the human high affinity choline transporter; Q9GZV3; CHT-expressing cells, membrane potential dye, choline EC20; hits give high values; LV-AA mutant CHT in HEK293 cells; B-score at 10 µM; 310,000 tested, 0.49% active; AID 488977;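 active means initial fluorescence not abnormally high and integrated response B-score, plate-corrected, over 3 SD above library mean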
Target sequence (Q9GZV3 whole entry, looked up): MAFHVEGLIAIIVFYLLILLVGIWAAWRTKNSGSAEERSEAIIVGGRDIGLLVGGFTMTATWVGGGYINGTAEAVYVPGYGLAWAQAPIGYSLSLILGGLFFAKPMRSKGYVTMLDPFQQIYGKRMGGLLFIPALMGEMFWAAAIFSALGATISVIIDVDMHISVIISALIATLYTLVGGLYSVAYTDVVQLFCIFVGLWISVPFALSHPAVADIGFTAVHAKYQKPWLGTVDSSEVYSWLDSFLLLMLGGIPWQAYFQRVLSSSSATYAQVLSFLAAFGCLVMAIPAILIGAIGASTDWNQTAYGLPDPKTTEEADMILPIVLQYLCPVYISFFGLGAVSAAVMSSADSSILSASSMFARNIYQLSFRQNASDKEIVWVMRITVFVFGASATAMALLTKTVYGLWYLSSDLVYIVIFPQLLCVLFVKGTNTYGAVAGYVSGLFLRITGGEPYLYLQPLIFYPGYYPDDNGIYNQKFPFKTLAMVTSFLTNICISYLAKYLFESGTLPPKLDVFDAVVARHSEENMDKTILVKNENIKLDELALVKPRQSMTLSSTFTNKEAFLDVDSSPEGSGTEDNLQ
MIN6 prolif-1: induces beta-cell replication in MIN6 cells; MIN6 cells proliferation, ATPlite luminescence, 48 h; cells starved in 0.2% serum; 100% = growth in 10% serum; 330,000 tested, 0.29% active; proliferation, % at 10 µM;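 active means compounds whose signal lies at least 3.5 SD above the mean of all wells on their plate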;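 further: 0% = DMSO-treated cells in low-serum medium and 100% = 10% serum control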
CHT inh: inhibits the human high affinity choline transporter; B-score at 10 µM; CHT-expressing cells, membrane potential dye, choline response; hits give low values; 310,000 tested, 0.86% active; AID 488975;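 active means B-score over 3 SD under the library average, and starting fluorescence ratio not unusually high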;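 further: choline stimulus applied at its EC90 after an EC20 pre-addition; B-score computed on integrated fluorescence ratio after choline addition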
H9c2 TAG inh: triacylglycerol accumulation inhibition. 230,000 tested, 0.66% active. AID 651582. inhibition, % at 12.5 µM. H9c2 cells, Nile Red lipid (TAG) fluorescence; cells loaded with 200 µM oleic acid;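 active means pattern-corrected inhibition of lipid staining of at least 50% with the nuclear-stain viability signal not falling by more than 50%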;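 further: 0% = DMSO wells and 100% = triacsin C control wells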
MIN6 prolif-2: confirmation of inducers of beta-cell replication in MIN6 cells; 920 tested, under 10 active; MIN6 beta-cell proliferation, ATPlite luminescence, 48 h; cells kept in 0.2% serum; scaled between 0.2% and 10% serum; shares compounds with MIN6 prolif-1; AID 463095; proliferation increase, % at 50 µM;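 active means proliferation increase above 40% at any of the four tested concentrations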
Numbers without * were called inactive; i = inactive; / = not tested or not shown. Sampled rows, rich in hits. Any-hit rate of the full collection: about 1.7%.

SMILES	CHT allo act	MIN6 prolif-1	CHT inh	H9c2 TAG inh	MIN6 prolif-2
CCNc1nc(N)c(C(=C(C#N)C#N)c2ccccc2)s1	i	7.3*	i	7.8	-6.4
Cc1ccccc1OCC(=O)Nn1c(COc2ccccc2)nc2ccccc2c1=O	i	0.2	i	8.5	/
CCOC(=O)C(=CNc1cccc(C)c1C)C(=O)OCC	i	0.1	i	/	/
C/C(=N\NC(=O)C1CC1)c1ccccc1O	i	11.3*	i	16.2	-2.5
CC(=O)Nc1ccc(NC(=O)C(C)OC(=O)c2cccc(S(=O)(=O)N3CCCCCC3)c2)cc1 (centres undefined)	i	12.4*	i	13.5	0.1
CCN(CC)C(=O)c1ccccc1NC(=O)CN1C(=O)c2ccccc2S1(=O)=O	i	0.1	i	/	/
O=C(O)c1ccc2c(c1)C(=O)N(N1C(=O)c3ccccc3C1=O)C2=O	i	-0.7	i	/	/
CC1=C(C(=O)Nc2ccccc2)C(c2ccncc2)C(C#N)=C(SCC(=O)NC2CC2)N1 (centres undefined)	i	8.3*	i	-12.9	2.5
CCO[C@H]1OC(C(=O)NCc2nc3ccccc3[nH]2)=C[C@@H](c2ccccc2)[C@@H]1CCCO	i	-2.5	i	-2.0	/
FC(F)Oc1ccc(-n2cc(-c3ccccc3)[n+]3c2CCCCC3)cc1	i	-4.0	i	-15.0	/
O=C(NCc1ccco1)C1CC(=O)N(c2ccc(O)cc2)C1 (centres undefined)	i	4.7*	i	-8.9	-1.0
CCN(c1ccc(C)cc1)S(=O)(=O)c1nnc(NC(=O)c2ccco2)s1	i	-4.4	i	/	/
Cc1cc(N2CCOCC2)nc(N)n1	i	-2.1	i	0.9	/
Cc1nc(N)c(CC(Br)CBr)c(Cl)n1 (centres undefined)	i	8.0*	i	2.9	1.6
C=CCN1C(=O)/C(=C2/Sc3ccccc3N2CCCS(=O)(=O)O)SC1=S	i	6.4*	i	7.5	-0.6
N#CC(C#N)=C1NC2(CCCCC2)Cc2ccccc21	i	5.2*	i	4.6	5.9
Cc1c(NC(=O)C(C)OC(=O)CCc2c[nH]c3ccccc23)c(=O)n(-c2ccccc2)n1C (centres undefined)	i	11.9*	i	-20.3	0.5
O=c1[nH]c(-c2ccccc2)nn1-c1ccc(Br)cc1Br	i	-1.6	i	/	/
O=C(NCC1CCCO1)C1CC(=O)N(c2ccccc2)C1 (centres undefined)	i	3.5	i	/	/
CCOc1ccc(/C=N/n2c(SC)nnc2-c2ccccc2)cc1OCC	i	8.2*	i	11.0	-5.3
CCC(=NCCc1c(C)[nH]c2ccccc12)C1=C(O)CC(c2ccccc2)CC1=O (centres undefined)	i	-5.0	i	/	/
Cc1ccc(NC(=O)CN(C)C(=O)CNC(=O)c2cccs2)cc1	i	11.8*	i	0.7	-3.1
Cc1cc(C)n(C(C)CC(=O)Nc2ccc3c(c2)OCO3)n1 (centres undefined)	i	-1.5	i	/	/
Fc1ccc(-n2cc(-c3ccccc3)[n+]3c2SCC3)cc1	i	-4.2	i	-2.4	/
Cc1cc(C)nc(-n2nc(C)cc2NC(=O)CN2CCC(C)CC2)n1	i	4.9*	i	/	-6.4
SMILES	CHT allo act	MIN6 prolif-1	CHT inh	H9c2 TAG inh	MIN6 prolif-2
COc1ccc(S(=O)Cc2ccc(C(=O)NCc3cccc(OC)c3)o2)cc1 (centres undefined)	i	1.2	i	/	/
O=C(COC(=O)C1COc2ccccc2O1)c1ccccc1 (centres undefined)	/	/	/	-7.6	/
CCCC(=O)N1CCCC1(C)C(=O)Nc1cc(OC)c(OC)c(OC)c1 (centres undefined)	/	/	/	-4.2	/
COc1ccc(N2CC(C(=O)Nc3ccccc3C(=O)NCc3ccco3)CC2=O)cc1 (centres undefined)	i	-2.0	i	-2.2	/
Cc1ccc(N=Cc2cc(Br)cc(Cl)c2O)cc1	i	-4.5	i	5.7	/
S=c1[nH]nc(-c2ccc3ccccc3n2)n1Cc1ccccc1	i	8.6*	i	/	2.5
Cn1c2c(c(=O)c3ccccc31)CCC(C)(C)O2	i	0.0	i	/	/
COc1ccc(Cl)cc1C(=O)OCC(=O)NCCNC(=O)COC(=O)c1cc(Cl)ccc1OC	i	9.7*	i	11.6	1.1
COc1ccc(OC)c(NC(=O)CCn2cccc2)c1	i	7.5*	i	/	-1.3
CCN(CC)C(=O)CN1C(=O)C2CC=C(Cl)CC2C1=O (centres undefined)	i	6.9*	i	/	0.6
COc1ccc(C(=O)N=C2SC3CS(=O)(=O)CC3N2Cc2ccc(OC)c(OC)c2)cc1 (centres undefined)	i	10.8*	i	/	-2.3
CCCCNC(=O)N(O)C1N(/N=C/c2ccco2)C(=S)SC1(C)C (centres undefined)	/	5.5	/	-5.1	/
COc1nc(-c2ccncc2)nc2ccccc12	i	6.2*	i	-6.1	-5.0
COc1cc(N)c(Cl)cc1C(=O)OCC(=O)NCC1CCCCC1	/	8.8*	/	2.5	-5.5
COCCCNc1nc(N)c([N+](=O)[O-])c(Nc2ccccc2OC)n1	i	7.2*	i	-40.6	3.3
CCOc1ccc(CCNC(=O)c2cccc(-n3cnnn3)c2)cc1OCC	/	-1.1	/	15.8	/
N#Cc1cc2c(=O)n3ccccc3nc2n(-c2ccccc2Cl)c1=O	i	-0.7	i	2.3	/
CC(C)n1cnc2c(Nc3ccc(C(=O)O)cc3)nc(Cl)nc21	i	-0.5	i	15.9	/
O=C(NCc1cccnc1)c1cccn1-c1ncc(C(F)(F)F)cc1Cl	i	8.8*	i	0.0	-0.8
CC(O)CNc1cc(N)c([N+](=O)[O-])cc1[N+](=O)[O-] (centres undefined)	i	0.0*	i	/	2.4
CCCc1c2ccccc2nc2ccccc12	i	7.2*	i	/	-5.7
O=C(CS(=O)(=O)c1ccc(Br)cc1)N1CCOCC1	i	11.2*	i	-8.7	-2.9
CCOc1ccc(NC(=O)CSc2nc3ccsc3c(=O)n2Cc2ccc(C(=O)O)cc2)cc1	/	/	/	-5.3	/
C=CCOc1cccn2c(N(C=O)Cc3ccc(OC)cc3)c(CC)nc12	/	/	/	-6.7	/
O=C1CSC(c2ccccc2)N1CCc1ccccc1 (centres undefined)	i	7.5*	i	-2.1	-0.4
O=C(CSc1nnc(CNC(=O)c2cccs2)o1)Nc1cccc(F)c1	i	3.0	i	/	/
O=[N+]([O-])c1cn(-c2nc(-c3ccco3)cc(C(F)(F)F)n2)cn1	i	7.7*	i	1.2	-0.2
Fc1ccc(NC(=S)Nc2ccccc2N2CCOCC2)cc1Cl	i	-3.5	i	-14.3	/
CC(=O)c1cccc(-c2ccnc3c2CC(C(=O)Nc2ccc(C(C)C)cc2)O3)c1 (centres undefined)	/	/	/	20.1	/
